The results in this text go back to the supplement of paper PMC12067093, “Discovery and optimisation of a covalent ligand for TRIM25 and its application to targeted protein ubiquitination” (Chemical Science, 2025).

Targets with the largest changes are over-represented here; the source holds about 21,000 in all.
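Also: competitive chemoproteomic profiling in live THP-1 cells with an iodoacetamide desthiobiotin (IA-DTB) probe, comparing probe-labelled peptide intensities in compound-treated cells against DMSO-treated controls.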

Compound in one assay: CC1Cc2ccccc2N1C(=O)C1CCCN(C1)C(=O)CCl (mixture of isomers) [TRIM25 ligand 11 (diastereomer mixture)]
Description: probe-labelled cysteine peptide fold change vs DMSO (competition) (log2 fold change); higher = less target engagement (more negative = stronger competition). The note with it: 10 µM; THP-1; incubation time: 4 h.
For the target “MAP1S_Q66K74_841_HDPLPDPLKVPPPLPDPSSICMVDPEMLPPK (UniProt Q66K74)”, the “probe-labelled cysteine peptide fold change” value is -0.202.
On to “MIF4GD_A9UHW6_150_EEEVDCLVLQLHR (UniProt A9UHW6)”, for which the “probe-labelled cysteine peptide fold change” value came out at 0.222.
On to “MDN1_Q9NU22_3690_LLGSQLLACTLSHNTLFGEAPSDLMVKPDGPYDFYQHPNVPEAR (UniProt Q9NU22)”, for which the “probe-labelled cysteine peptide fold change” value is 0.00494.
Turning to “MYADM_Q96S97_279_SRDVSCSR (UniProt Q96S97)”, the “probe-labelled cysteine peptide fold change” value came out at 1.04.
With “NCAPD3_P42695_143_CIQTLK (UniProt P42695)”, the “probe-labelled cysteine peptide fold change” value was found to be 0.0922.
As to “MOV10_Q9HCE1_650_LVSAQFPIDHFTHIFIDEAGHCMEPESLVAIAGLMEVK (UniProt Q9HCE1)”, the “probe-labelled cysteine peptide fold change” value is 0.00257.
With “MAP4_P27816_635_CSLPAEEDSVLEK (UniProt P27816)”, the “probe-labelled cysteine peptide fold change” value is -0.069.
Consider “MBTPS2_O43462_386_SSSSSFCIIPSLETHTR (UniProt O43462)”, for which the “probe-labelled cysteine peptide fold change” value was -0.0619.
On the same count and under the same terms, for “MRC2_Q9UBG0_201_YDNQWFHGCTSTGR (UniProt Q9UBG0)” the value was -0.768.
“MTHFS_P49914_180_EQICLQVPVNENDMK (UniProt P49914)”: the “probe-labelled cysteine peptide fold change” value is -0.00999.
The same measure, in the same setting: as for “NAPA_P54920_84_HDAATCFVDAGNAFK (UniProt P54920)”, the figure is 0.0886; as for “LYPLA2_O95372_213_TYPGVMHSSCPQEMAAVK (UniProt O95372)”, 0.0451.
“MYO9B_Q13459_152_QQADFDDLCNLPELTEGNLLK (UniProt Q13459)”: the “probe-labelled cysteine peptide fold change” value is -0.135.
Still for that read-out and setting: as for “NACC1_Q96RE7_178_VKTEQQESDSVQCMPVAK (UniProt Q96RE7)”, the figure is -0.28; as for “LYAR_Q9NX58_30_NCECLSCIDCGK (UniProt Q9NX58)”, -0.0598.
Still for that read-out and setting: for “MTA3_Q9BTC8_109_CSVALLNETESVLSYLDK (UniProt Q9BTC8)” the value was 0.851; for “MIF_P14174_81_LLCGLLAER (UniProt P14174)”, -0.156.
Same read-out and setting: as for “MIS18A_Q9NYP9_85_AQLEEEAAAAEERPLVFLCSGCR (UniProt Q9NYP9)”, the figure is -0.0813; as for “MCM3AP_O60318_439_SESTDSLGGLSPSEVTAIQCK (UniProt O60318)”, -0.0427.
As for “MAP4K1_Q92918_334+335_SSSLGIPDADCCR (UniProt Q92918)”, the “probe-labelled cysteine peptide fold change” value was -0.0222.
For “MIA3_Q5JRA6_1513_AGLEDECK (UniProt Q5JRA6)”, the “probe-labelled cysteine peptide fold change” value was found to be 0.0174.
Turning to “MCL1_Q07820_286_TINQESCIEPLAESITDVLVR (UniProt Q07820)”, the “probe-labelled cysteine peptide fold change” value is -0.36.
Same read-out and setting: as for “MAN2C1_Q9NTJ4_29_FVSPLYFTDCNLR (UniProt Q9NTJ4)”, the figure is 0.111; as for “MORC3_Q14149_717_QCHMFTDQIK (UniProt Q14149)”, -0.0943.
Take “MATR3_P43243_821_NTHCSSLPHYQK (UniProt P43243)”: the “probe-labelled cysteine peptide fold change” value came to 0.121.
For “MINK1_Q8N4C8_129_EDCIAYICR (UniProt Q8N4C8)”, the “probe-labelled cysteine peptide fold change” value came to 0.00524.
Take “MED14_O60244_1433_QGECTIFAAVR (UniProt O60244)”: the “probe-labelled cysteine peptide fold change” value stood at 0.177.
Turning to “MYCBP2_O75592_4406+4413_NEEHCLPCLHGCDK (UniProt O75592)”, the “probe-labelled cysteine peptide fold change” value is -0.0669.
Still for that read-out and setting: as for “MRPL38_Q96DV4_290_QDQPIDFSEDARPSPCYQLAQR (UniProt Q96DV4)”, the figure is -0.028; as for “METTL18_O95568_48_CSAEQFDLPQDHLWEHK (UniProt O95568)”, -0.285; as for “MTA2_O94776_209_ALDCSSSIR (UniProt O94776)”, -0.025.

The assay is the same for the next values; noted with them: 50 µM; THP-1; incubation time: 4 h.
As to “MDN1_Q9NU22_3690_LLGSQLLACTLSHNTLFGEAPSDLMVKPDGPYDFYQHPNVPEAR (UniProt Q9NU22)”, the “probe-labelled cysteine peptide fold change” value turned out to be 0.105.
As for “MYADM_Q96S97_279_SRDVSCSR (UniProt Q96S97)”, the “probe-labelled cysteine peptide fold change” value stood at 1.29.
For the target “NCAPD3_P42695_143_CIQTLK (UniProt P42695)”, the “probe-labelled cysteine peptide fold change” value was 0.12.
With “MAP4_P27816_635_CSLPAEEDSVLEK (UniProt P27816)”, the “probe-labelled cysteine peptide fold change” value was -0.135.
Regarding “MRC2_Q9UBG0_201_YDNQWFHGCTSTGR (UniProt Q9UBG0)”, the “probe-labelled cysteine peptide fold change” value was -1.05.
Regarding “NAPA_P54920_84_HDAATCFVDAGNAFK (UniProt P54920)”, the “probe-labelled cysteine peptide fold change” value came to 0.00981.
Still for that read-out and setting: as for “MYO9B_Q13459_152_QQADFDDLCNLPELTEGNLLK (UniProt Q13459)”, the figure is -0.0276; as for “NACC1_Q96RE7_178_VKTEQQESDSVQCMPVAK (UniProt Q96RE7)”, -0.426; as for “LYAR_Q9NX58_30_NCECLSCIDCGK (UniProt Q9NX58)”, -0.0603.
Still for that read-out and setting: for “MIF_P14174_81_LLCGLLAER (UniProt P14174)” the value was -0.117; for “MCM3AP_O60318_439_SESTDSLGGLSPSEVTAIQCK (UniProt O60318)”, -0.262.
Consider “MAP4K1_Q92918_334+335_SSSLGIPDADCCR (UniProt Q92918)”, for which the “probe-labelled cysteine peptide fold change” value was -0.126.
Take “MCL1_Q07820_286_TINQESCIEPLAESITDVLVR (UniProt Q07820)”: the “probe-labelled cysteine peptide fold change” value is -0.583.
For “MORC3_Q14149_717_QCHMFTDQIK (UniProt Q14149)”, the “probe-labelled cysteine peptide fold change” value is 0.000884.
For “MATR3_P43243_821_NTHCSSLPHYQK (UniProt P43243)”, the “probe-labelled cysteine peptide fold change” value is -0.196.
For “MED14_O60244_1433_QGECTIFAAVR (UniProt O60244)”, the “probe-labelled cysteine peptide fold change” value stood at 0.249.
